HT1080-NT tox: kills 2HG-producing HT-1080-NT fibrosarcoma cells | AID 686970 | actives 1.6% (n = 360,000) | Potency, µM (top dose mostly 46.1 µM), for inactives: top-dose activity, negative = less viability, usual class: cytotoxic | HT-1080-NT fibrosarcoma viability, CellTiter-Glo ATP luminescence, 48 h;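 note: NT is the 2HG producing partner of a matched IDH1 knockdown line; 0% = DMSO-treated cells and -100% = media-only wells without cells; nearly all actives have a fitted effect of over 55% in size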
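HT-1080-NT fibrosarcoma cells (2HG-overproducing), 750 cells/well in RPMI with 5% FBS, dosed after 2 h and incubated 48 h at 37C. CellTiter-Glo luminescence normalized to DMSO and no-cell wells; concentration-response curves fitted and classed.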
KB-V1 MDR tox: KB-V1 MDR subline cytotoxicity. KB-V1 MDR cells viability, CellTiter-Glo, 72 h. actives 3.4% (n = 400,000). Potency, µM (doses to about 46.1 µM), hits mostly cytotoxic; note: % is set by controls: 0 for no effect and ±100 for the full control effect; nearly all actives have a fitted effect of over 60% in size
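Luminescent ATP read-out (CellTiter-Glo, 10 min) measures survival of drug-selected KB-V1 MDR cells after 72 h, 37 degrees C compound exposure. Medium: phenol-red-free DMEM, 10% FBS. Values from fitted concentration-response curves.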
SW480 rereplic: induces DNA re-replication in SW480 colon adenocarcinoma cells; Potency, µM (titrated, usually from 46.1 µM), for the others: at the top dose re-replication activation, actives largely listed as activators; actives 1.8% (n = 340,000); SW480 DNA re-replication, Hoechst DNA content imaging, 48 h; note: % of control where 0% means no effect; nearly all actives have a fitted effect of over 55% in size
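Image-based DNA-content assay: after two days of treatment, nuclei were labelled with the DNA dye Hoechst and imaged, and hits were compounds raising the count of nuclei showing high fluorescence intensity.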
KB-3-1 tox: KB-3-1 parental cell cytotoxicity; KB-3-1 viability, CellTiter-Glo ATP luminescence, 72 h; Potency, µM (titrated, usually from 46.1 µM), usual class: cytotoxic; actives 1.4% (n = 400,000); AID 1347075; note: % is set by controls: 0 for no effect and ±100 for the full control effect; nearly all actives have a fitted effect of over 60% in size
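Parental KB-3-1 viability, qHTS format: 72 h compound exposure, 37 °C; CellTiter-Glo; media-only wells and DMSO plates as controls; concentration-effect fits on corrected data.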
MCF10A rerep: DNA re-replication induction in MCF 10a cells; MCF 10A DNA re-replication, Hoechst nuclear intensity, 48 h; AID 624296; actives 2.9% (n = 350,000); Potency, µM (series often up to 46.1 µM), for the others: top-dose activity, positive = re-replication, usual class: activators; note: % of control where 0% means no effect; nearly all actives have a fitted effect of over 50% in size
HT1080 IDH1KD tx: toxicity to HT-1080 IDH1 knockdown cells (counter line); Potency, µM (doses to about 46.1 µM), inactives show at the highest dose activity, negative = toxicity, usual class: cytotoxic; actives 2% (n = 360,000); HT-1080 IDH1 knockdown viability, ATP luminescence, 48 h; AID 686971;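 note: 0% = DMSO wells and -100% = cell-free medium wells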
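After a 2 h attachment period, IDH1KD HT-1080 cells took pin-transferred compound for 48 h at 37 °C; ATP-based luminescence after 10 min room-temperature reagent incubation reported viability.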
Starred values were filed as active, the others as inactive; i = inactive; ? = inconclusive; nt = no result given; ! = not confirmed by another sample. Only some compounds are listed: those with a hit (about 8% of all), similar ones and a draw of the others. Calls come from the whole dose curve; as a rule, active = well fitted curve in the direction sought with a large enough effect; inconclusive = small, poorly fitted or top-dose-only effect, or another doubt; inactive = no such curve, though single readings can be large; an effect the other way counts as inactive or inconclusive. Potency is the fitted concentration of half-maximal effect.

SMILES	HT1080-NT tox	KB-V1 MDR tox	SW480 rereplic	KB-3-1 tox	MCF10A rerep	HT1080 IDH1KD tx
O=C(Nc1cccc(C(F)(F)F)c1)Oc1ccc(Cl)c2cccnc12	16µM*	i	?	?	-1%	15µM*
O/C=c1\ccc2cccc3nc(C(F)(F)F)nc1c23	-25%	i	14%	i	21µM*	-9%
COc1ccc(-c2cc(C(F)(F)F)nc(S(=O)(=O)CCCC(=O)Nc3cccnc3Cl)n2)cc1OC	?	i	3%	i	12µM*	10µM*
Cc1c(/C=N/NC(N)=O)c2ccccn2c1C(=O)c1ccc(F)cc1	-15%	18µM*	-4%	i	19%	-28%
CCOCCCNC(=S)N1CCN(c2nc(-c3ccc(F)cc3)cs2)CC1	21µM*	?	-12%	?	-6%	?
Cc1[nH]c2ccccc2c1/C=C/c1cc[n+](C)cc1	-23%	i	6%	10µM*	-4%	-7%
COc1ccc(OCC(=O)N2CCN(c3nnc(-c4ccc(C)cc4)c4ccccc34)CC2)cc1	?	5.2µM*	-6%	?	14%	?
COc1cc(-c2ccc3c(=O)c4ccccc4sc3c2)cc(OC)c1OC	-5%	i	0.65µM*	i	3.7µM*	0%
CC(C)NC(=O)c1sc2ncccc2c1-n1cccc1	nt	i	nt	i	nt	nt
O=C(CN(c1cccc(C(F)(F)F)c1)S(=O)(=O)c1ccc(Cl)c([N+](=O)[O-])c1)NCc1ccccc1Cl	-20%	i	?	i	4.6µM*	3%
COc1cc(NC(=O)C23CC4CC(C2)CC(n2cnc([N+](=O)[O-])n2)(C4)C3)cc(OC)c1	7%	21µM*	?	?	2%	5%
CCCCN(CC)S(=O)(=O)c1ccc(C(=O)N=c2sc3cc(NC(C)=O)ccc3n2C)cc1	13%	i	7.3µM*	?	10µM*	23%
COc1ccc(CNC(=O)CSc2nnnn2Cc2ccccc2)cc1	?	?	?	16µM*	?	?
Cc1nc2c(c3c1[nH]c1ccccc13)C(=O)CC(C)(C)C2	?	i	?	i	23µM*	-28%
CC1(C)Cc2c(c(-c3ccco3)nc3sc4c(NCCN5CCOCC5)ncnc4c23)CO1	23µM*	i	-31%	i	?	16µM*
Cc1ccc2nc(N(CCCN(C)C)C(=O)c3ccc(S(=O)(=O)N4CCCCCC4)cc3)sc2c1	?	i	?	?	0%	18µM*
COc1ccc(N(C(=O)COc2c(C)cccc2C)S(=O)(=O)c2ccc(Cl)cc2)cc1	nt	i	nt	i	nt	nt
CCC(CO)Oc1cc(NCc2ccc(F)cc2)c2ncn(C(C)C)c2c1 (centres undefined)	-6%	i	?	i	23µM*	-4%
O=C1C=C(c2cccc(OCc3ccccc3)c2)C[C@@H](c2ccc3c(c2)OCO3)C1	0%	i	-20%	i	6%	-16%
CCCCNS(=O)(=O)c1ccc(NS(=O)(=O)c2c(C)cc(C)cc2C)cc1	?	i	?	i	4.6µM*	?
COc1ccc(NS(=O)(=O)c2ccc(-c3cnc(C4CC4)o3)cc2)cc1Cl	nt	i	nt	?	nt	nt
CCN(CCCNC(=O)c1nn(-c2ccc(C)cc2)c(=O)c2c1c1ccccc1n2C)c1ccccc1	nt	i	nt	i	nt	nt
CCOC(=O)N(NC(=O)C(O)(CC(C)C)CC(C)C)c1ccccc1	2%	?	4%	i	?	13%
COc1c(C)cc(S(=O)(=O)Nc2cccc(-c3ccc(N4CCOCC4)nn3)c2)c(C)c1C	nt	i	nt	21µM*	nt	nt
O=C(Nc1ccc(Cl)cc1C(=O)Nc1ccc(Br)cn1)c1ccco1	-16%	5.2µM*	6%	i	29%	?
SMILES	HT1080-NT tox	KB-V1 MDR tox	SW480 rereplic	KB-3-1 tox	MCF10A rerep	HT1080 IDH1KD tx
CN(C)S(=O)(=O)c1ccc(C(=O)NCCSc2c(-c3ccc(Br)cc3)[nH]c3ccccc23)cc1	nt	i	nt	i	nt	nt
COc1ccc(-n2cc(CNCCc3ncc(C)[nH]3)c(-c3ccccc3Cl)n2)cc1	-18%	i	17%	i	7%	-2%
COc1ccc(NS(=O)(=O)c2ccc(O)c(NC(=O)c3cc4c(C)nn(-c5ccc(F)cc5)c4s3)c2)cc1	?	i	?	?	8.2µM*	?
c1ccc(Cc2c(-c3ccccc3)nc3c4ccccc4ccn23)cc1	5%	i	nt	i	nt	8%
Cc1cc(N2C(=O)C(O)=C(C(=O)c3cc4ccccc4o3)C2c2ccc([N+](=O)[O-])cc2)no1 (centres undefined)	3%	i	2%	i	1%	0%
COc1ccc(-c2sc3ccccc3c2C#Cc2cncn2C)cc1	?	i	6%	?	?	?
O=C(O)c1cc2ccc(O)cc2oc1=O	12%	?	nt	i	nt	7%
COc1ccc2c(c1)CCC2=O	nt	i	nt	i	nt	nt
Cc1ccc(OCCn2cc(C(=S)N3CCCC3)c3ccccc32)cc1C	?	5.2µM*	?	5.8µM*	?	7.3µM*
CCCn1nc(C(=O)Nc2nc(-c3ccccn3)cs2)c2ccccc2c1=O	?	i	-11%	?	23µM*	?
COc1ccc2c(c1)CCCC(Br)C2=O (centres undefined)	-6%	?	18µM*	?	?	-23%
O=C(COC(=O)c1ccc([N+](=O)[O-])o1)Nc1cccc(S(=O)(=O)N2CCCCC2)c1	-3%	i	-7%	i	-1%	-1%
Cc1ccc(C)c(NC(=O)Cn2c(=O)n(CC3CCCO3)c(=O)c3ccccc32)c1 (centres undefined)	nt	i	nt	i	nt	nt
CCCCCCCCCCCCCCCC[n+]1ccc(/C=C/c2c[nH]c3ccccc23)cc1	nt	?	nt	12µM*	nt	nt
CC(NCc1ccccc1Cl)C(=O)Nc1ccc(S(=O)(=O)N2CCCC2)cc1 (centres undefined)	-3%	?	-3%	i	11%	-3%
Cc1cc(C)c2c(n1)NCCC2	nt	i	nt	i	nt	nt
CN(C)CC1CCCCC1C1(O)c2ccccc2CSc2sccc21 (centres undefined)	18µM*	i	?	i	0%	18µM*

Assay outcomes (PubChem)
